# According to PubChem BioAssay AID1851 (National Center for Advancing Translational Sciences (NCATS), 2009):
# The whole screen tested about 16,000 compounds, of which about 5,800 (36%) were called active. Inconclusive results (about 23%) are left out. Some of the results follow. A number with no mark means an inactive call. Calls come from the whole dose curve; as a rule, active = well fitted curve in the direction sought with a large enough effect; inconclusive = small, poorly fitted or top-dose-only effect, or effect the other way; inactive = no such curve, though single readings can be large or run the other way.
# Molecular target: Cytochrome P450 2C19 (Homo sapiens) (UniProt P33261)
# Assay: Cytochrome panel assay with activity outcomes
# Conditions: recombinant CYP, pro-luciferin dealkylation, luminescence, p450-cyp2c19; series mostly up to 57.1 µM
# % is set by controls: 0 for no effect and ±100 for the full control effect.
# Sequence of Cytochrome P450 2C19 (Homo sapiens) (P33261 whole entry, looked up): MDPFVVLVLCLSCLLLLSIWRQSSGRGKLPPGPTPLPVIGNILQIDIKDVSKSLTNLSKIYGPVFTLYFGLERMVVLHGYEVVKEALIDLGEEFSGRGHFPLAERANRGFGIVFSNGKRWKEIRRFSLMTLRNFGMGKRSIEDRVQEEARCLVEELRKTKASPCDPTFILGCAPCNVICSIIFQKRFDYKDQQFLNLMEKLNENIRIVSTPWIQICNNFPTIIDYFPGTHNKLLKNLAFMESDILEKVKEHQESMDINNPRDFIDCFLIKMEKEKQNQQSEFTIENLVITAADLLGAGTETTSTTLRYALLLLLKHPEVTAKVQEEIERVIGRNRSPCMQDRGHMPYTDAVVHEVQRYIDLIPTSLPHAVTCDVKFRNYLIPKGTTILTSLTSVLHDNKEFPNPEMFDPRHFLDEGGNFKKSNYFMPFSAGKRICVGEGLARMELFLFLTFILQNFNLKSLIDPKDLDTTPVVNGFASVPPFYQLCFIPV
Structure (SMILES),AC50,"activity, negative = inhibition"
CC(=O)Oc1cc(C(C)C)c(OCCN(C)C)cc1C,inactive,–
COc1ccc(NC(C)=O)cc1NC(=O)CN1CCN(CC(=O)Nc2ccccc2Cl)CC1,7.94 µM (active),–
Cc1noc(C)c1-c1ccc2ncnc(NCCN3CCOCC3)c2c1,inactive,–
NOCC(=O)O,inactive,–
Cc1ccc(-c2csc(NC(=S)NC(=O)/C=C/c3ccco3)n2)cc1,inactive,–
CCC[C@@H]1C[C@@]1(CCC)C(NC(=O)c1ccco1)c1ccc(Cl)cc1 (some centres not stated),3.16 µM (active),–
O=C(C1=C(O)C(=O)N(Cc2ccco2)C1c1ccccc1)c1cccs1 (configuration not stated),inactive,–
COc1ccc(-n2c(=O)c(-c3ccc(F)cc3)nc3cnc(OC)nc32)cc1,inactive,–
OCCN(C=NC1=NN(c2cccc(C(F)(F)F)c2)CC1)CCO,inactive,–
O=C(NCc1ccccc1)C(c1ccc(F)cc1)N(Cc1ccco1)C(=O)c1ccccn1 (configuration not stated),4.47 µM (active),–
COc1ccccc1COC(=O)Nc1c(C)nn(C)c1Cl,3.55 µM (active),–
CCOC(=O)N1CCN(C(=O)CNS(=O)(=O)c2cccs2)CC1,8.91 µM (active),–
Nc1nc2c(c(=O)[nH]1)CN(c1ccc(S(N)(=O)=O)cc1)CN2,–,24.4% [at 11.4 µM]
COc1ncc2nc(-c3ccccc3)c(=O)n(C)c2n1,inactive,–
Clc1cccc(Nc2ncnc3ccc(Br)cc23)c1,5.01 µM (active),–
O=C(NCC1COc2ccccc2O1)C1CCN(S(=O)(=O)c2cccc3nsnc23)CC1 (configuration not stated),14.1 µM (active),–
COc1ccc([C@@H](Nc2ncccn2)c2cc3c(cc2O)OCO3)cc1,0.316 µM (active),–
COc1ccc(Nc2cc(=O)n(C3CCCCC3)c(=O)[nH]2)c(OC)c1,10 µM (active),–
Cc1nc(N=Nc2cc(S(=O)(=O)O)ccc2S(=O)(=O)O)c(COP(=O)(O)O)c(C=O)c1O,inactive,–
CCCCn1c(SCC(=O)N2CCCC2)nc2c1c(=O)n(C)c(=O)n2C,inactive,–
COc1ccc(C(O)P(=O)(OC(C)C)OC(C)C)cc1OC (configuration not stated),3.55 µM (active),–
CC(=O)n1c(COS(C)(=O)=O)nc2ccccc21,–,6.98% [at 11.4 µM]
COC(=O)CSc1nnc(CNc2ccc(Cl)cc2)n1-c1ccccc1,5.01 µM (active),–

Structure (SMILES),AC50,"activity, negative = inhibition"
COc1ccc(OC)c2[nH]c(=O)c(CCNC(=O)c3ccc(S(=O)(=O)N(C)C)cc3)cc12,inactive,–
COc1ccc(C(=O)NNC(=O)CSc2nnc(COc3ccc4ccccc4c3)n2C)cc1,inactive,–
O=C(COc1cccc(NC(=O)c2cccc([N+](=O)[O-])c2)c1)c1ccc(Br)cc1,1.26 µM (active),–
O=C(Oc1ccccc1[N+](=O)[O-])c1cccnc1,inactive,–
COc1ccc(CNc2ncnc3ccc(-c4cccc(NS(C)(=O)=O)c4)cc23)c(OC)c1,2.51 µM (active),–
Cc1ccc(OCCCC(=O)NCc2ccco2)cc1,10 µM (active),–
Cc1ccc(C)c(NC(=O)C2C3CCCC2C3c2ccccc2)c1 (configuration not stated),inactive,–
CCOC(=O)N1N=C(c2ccccc2)CC1(O)C(F)(F)F (configuration not stated),15.8 µM (active),–
Cc1noc(C)c1C(=O)N1CCC2(CC1)CN(c1ccccc1)C2,inactive,–
c1ccc([C@@H]2CN3CCSC3=N2)cc1,inactive,–
CCOC(=O)N1CCN(CC(=O)c2ccc3c(c2)CCN3)CC1,14.1 µM (active),–
CC1CCCN(C(=O)c2sc3cc([N+](=O)[O-])ccc3c2Cl)C1 (configuration not stated),3.98 µM (active),–
CCOC(=O)c1ccc(NC(=O)Nc2ccc3c4c(cccc24)C(=O)N3CC)cc1,11.2 µM (active),–
COc1ccc(CNc2ncnc3ccc(-c4ccccc4CN(C)C)cc23)c(OC)c1,15.8 µM (active),–
O=C(CN1C(=O)C2C3C=CC(C3)C2C1=O)Nc1ccc(C(=O)O)cc1 (configuration not stated),inactive,–
S=C(NCCSCc1ccc(Cl)cc1Cl)Nc1ccccc1,1.12 µM (active),–
CCN1C(=O)C=CC1=O,inactive,–
COc1ccc(/C=C2\OC(=O)c3c(OC)cccc32)cc1OC,8.91 µM (active),–
COc1ccc2cc3cc(C(=O)NCCCN4CCOCC4)oc3nc2c1,inactive,–
CN(C)CCC=C1c2ccccc2CCc2ccccc21,inactive,–
CCOC(=O)C1CCN(C(=O)C2CCN(c3nc4ccc(OC)cc4s3)CC2)CC1,11.2 µM (active),–
Cn1c(=O)c(-c2ccc(Cl)cc2)nc2cnc(N3CCOCC3)nc21,inactive,–
CCCc1nnc(SCC(=O)O)n1/N=C/c1ccc2c(c1)OCO2,inactive,–

Structure (SMILES),AC50,"activity, negative = inhibition"
O=S(=O)(c1ccccc1)c1cnc(-c2cccnc2)nc1-c1ccc(Cl)cc1Cl,5.01 µM (active),–
Cc1ccc(C)c(NC(=O)Cn2nnc(C(=O)NCc3cccs3)c2N)c1,inactive,–
Cc1ccc2nc(SCc3nnc(-c4ccccc4[N+](=O)[O-])o3)c(C#N)cc2c1,0.794 µM (active),–
Cc1cnc(C(=O)OCC(=O)NC(C)C)cn1,inactive,–
O=C1CCN(S(=O)(=O)c2ccccc2)N1,17.8 µM (active),–
CCSc1nc2c(c(=O)[nH]1)C(c1ccccn1)C1=C(CC(C)(C)CC1=O)N2 (configuration not stated),inactive,–
CCOC(=O)c1cnn(-c2ccc(C(C)C)cc2)c1NC(=O)C1CCC1,10 µM (active),–
C[C@@H]1[C@H]2CC[C@@H]3[C@@H]4CC=C5C[C@@H](N(C)C)CC[C@]5(C)[C@@H]4CC[C@@]32CN1C,inactive,–
CN(C)c1ccc(-c2cncnc2N(C)Cc2ccco2)cc1,0.251 µM (active),–
CNC(=O)[C@@H]1O[C@@H](n2cnc3c(NCc4cccc(I)c4)ncnc32)[C@H](O)[C@@H]1O,inactive,–
C#CCCCO/N=C1/[C@H]2O[C@@H]2[C@@H](O)[C@H]2[C@H]1CCn1c(=O)n([C@@H](CC)c3ccccc3)c(=O)n12,–,-6.75% [at 11.4 µM]
Nc1cc(C(=O)O)[nH]c(=O)n1,–,35.4% [at 11.4 µM]
CCC(CC)c1nnc(NC(=O)COc2ccc3c(C)cc(=O)oc3c2)s1,inactive,–
CNc1cc(-c2ccccc2CN(C)C)ncn1,inactive,–
CC1=NS(=O)(=O)c2cc(Cl)ccc2N1,inactive,–
C=C1C(=O)O[C@@H]2[C@H]3O[C@]3(C)CCC=C(C)CC[C@@H]12,inactive,–
COc1ccc(CNc2nc(-c3c(C)noc3C)nc3ccccc23)c(OC)c1,3.16 µM (active),–
COCCN1C(=O)c2ccccc2C(C(=O)Nc2ccc3c(c2)OCCO3)C1c1ccc(F)cc1 (configuration not stated),28.2 µM (active),–
COc1ccccc1C/C(N)=N/OC(=O)c1ccc(C)c([N+](=O)[O-])c1,8.91 µM (active),–
COc1ccc(-n2c(C)n[nH]c2=O)cc1OC,inactive,–
CCOC(=O)CCN1C(=O)[C@H]2[C@H]3[C@H](O)[C@H](O)C/C(=N/OC[C@@H](O)COCc4ccco4)[C@H]3CC[C@@H]2C1=O,–,34% [at 11.4 µM]
O=C(O)Cc1cc(I)c(Oc2ccc(O)c(I)c2)c(I)c1,inactive,–
CCN(CC)CCNC(=O)c1cc(Cl)c(N)cc1OC,inactive,–

Structure (SMILES),AC50,"activity, negative = inhibition"
Cc1ccc(C2C(=O)N(C3CCCC3)CC(=O)N2CC2COc3ccccc3O2)cc1 (configuration not stated),6.31 µM (active),–
O=C(NCc1ccco1)c1ccccc1NS(=O)(=O)c1ccc(Br)s1,1.58 µM (active),–
O=[N+]([O-])c1ccc2ncccc2c1CCc1c([N+](=O)[O-])ccc2ncccc12,–,39.5% [at 11.4 µM]
Cc1nc2sccn2c(=O)c1Cl,inactive,–
Cn1c(=O)cc(OCC(=O)NCc2cccnc2)c2ccccc21,inactive,–
CC[C@@H]1OC(=O)[C@H](C)[C@H](O[C@@H]2C[C@](C)(OC)[C@H](O)[C@H](C)O2)[C@H](C)[C@H](O[C@@H]2O[C@@H](C)C[C@@H](N(C)C)[C@@H]2O)[C@](C)(O)C[C@H](C)C(=O)[C@H](C)[C@H](O)[C@]1(C)O,inactive,–
Cc1nc(N=Nc2ccc(S(=O)(=O)O)cc2S(=O)(=O)O)c(COP(=O)(O)O)c(C=O)c1O,inactive,–
CC1CCN(C(=S)c2ccc(O)cc2)CC1,3.55 µM (active),–
CC(C)=CCC/C(C)=C/CO/N=C1/C[C@@H](O)[C@@H](O)[C@@H]2[C@@H]3C(=O)N(Cc4ccc5c(c4)OCO5)C(=O)[C@H]3CC[C@H]12,–,-41.4% [at 11.4 µM]
CCOC(=O)Oc1c(OC)cc(C(=O)O[C@H]2C[C@H]3CN4CCc5c([nH]c6cc(OC)ccc56)[C@@H]4C[C@H]3[C@@H](C(=O)OC)[C@@H]2OC)cc1OC,–,18.1% [at 25.6 µM]
O=C(CCc1nc(-c2ccccc2)no1)NCCc1ccccc1,5.01 µM (active),–
NS(=O)(=O)c1cccc2c1c([N+](=O)[O-])cc1[nH]c(=O)c(=O)[nH]c12,inactive,–
CCN(CC)C(=O)CSc1nc(O)cc(=O)n1CC,inactive,–
CCN1C(=O)[C@H]2[C@@H]3[C@H](O)C=CC(=O)[C@H]3CC[C@H]2C1=O,–,-2.48% [at 11.4 µM]
CCN1CCN(C(=S)c2ccc(Br)cc2)CC1,7.94 µM (active),–
OCCN1CCN(CC/C=C2\c3ccccc3Sc3ccc(C(F)(F)F)cc32)CC1,inactive,–
CCCCCn1c(=O)c(C(=O)c2ccccc2)nc2ccccc21,2 µM (active),–
Cc1ccc(S(=O)(=O)N2CCN(C(=O)c3ccccc3)C2C(C)C)cc1 (configuration not stated),7.08 µM (active),–
CCOC(=O)CC(NC(=O)c1ccco1)c1ccc(OC)cc1 (configuration not stated),14.1 µM (active),–
CCOc1cc2[nH]c(=O)n(CCC(=O)NCc3ccc(OC)cc3)c(=O)c2cc1OCC,inactive,–
COc1ccc(S(=O)(=O)Nc2ccc(F)cc2)c(C)c1C,0.0891 µM (active),–
COc1ccc(-n2c(=O)c(C)nc3cnc(N(C)C)nc32)cc1,inactive,–
Clc1cccc(Cl)c1CSc1nnc(/C=C/c2ccccc2)o1,10 µM (active),–
